# PubChem BioAssay AID489017 (The Scripps Research Institute Molecular Screening Center, 2010)
# A number with no mark means an inactive call. No rule for the calls is given here.
# System: Rolipram
# Experiment: off-target binding and CYP450 inhibition panel, profiling panel, selectivity assay for S1P4 antagonist project, biochemical, Ricerca HitProfilingScreen (AID 489017)
# Conditions: Ricerca receptor/enzyme binding panel plus CYP450, at 10 µM, stronger effect = higher value
structure (smiles),measurement,value
CCc1cccc(CC)c1NC(=O)c1ccc(-c2cc(Cl)ccc2Cl)o1,inhibition,-2%
